ALOX12 inh – blocks human arachidonate 12S-lipoxygenase; P18054; purified 12hLO, xylenol orange hydroperoxide absorbance; Potency, µM (top dose mostly 108 µM), for inactives: at the highest dose activity change, negative = inhibition, most hits filed as inhibitors; hit rate 1.1% among 580,000; AID 1671190; further: on the % scale 0 is the no-effect control and ±100 the full control effect
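Hydroperoxide product was detected by ferrous iron/xylenol orange as the 573 to 405 nm absorbance ratio. Arachidonic acid at 40 uM (final) was turned over for 30 min at room temperature by 150 nM human 12hLO, pH 7.0 Hepes buffer, after 15 min compound preincubation.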
JMJD2A Tudor inh – JMJD2A Tudor domain (human) inhibition; AlphaScreen JMJD2A-Tudor / H3K4me3 peptide binding; Potency, µM (titrated, usually from 114 µM), for the others: at the top dose activity change, negative = inhibition, actives largely listed as inhibitors; hit rate 4.4% among 390,000; further: on the % scale 0 is the no-effect control and ±100 the full control effect; nearly all actives have a fitted effect of over 50% in size
HP1b binding inh – inhibitors of HP1-beta chromodomain binding to methylated histone tails; P83916; AlphaScreen HP1-beta / biotin-H3K9me3 peptide binding; Potency, µM (series often up to 114 µM), without a hit: at the top dose activity change, negative = inhibition, actives largely listed as inhibitors; hit rate 0.56% among 390,000; AID 540317; further: nearly all actives have a fitted effect of over 70% in size
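HP1-beta protein (50 nM final) preincubated 30 min at room temperature with biotinylated H3(1-18)K9me3 peptide (50 nM) in PBS pH 7.4, 0.01% Tween-20, then compound added for 30 min. AlphaScreen streptavidin donor/nickel chelate acceptor beads (10 ug/mL final), 30 min dark, luminescence read.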
G9a block – inhibitors of human histone lysine methyltransferase G9a | Q96KQ7 | G9a H3K9 monomethylation, AlphaScreen, 2 h | Potency, µM (doses to about 102 µM), inactives show at the top dose activity, negative = inhibition, actives largely listed as inhibitors | hit rate 8.8% among 350,000 | AID 504332; further: on the % scale 0 is the no-effect control and ±100 the full control effect; nearly all actives have a fitted effect of over 75% in size
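G9a (20 nM) was preincubated 15 min with compound, then reacted 2 h at room temperature with 500 nM biotin-H3K9 peptide and 20 µM SAM. Monomethyl-H3K9 detected by AlphaScreen using anti-H3K9me1 antibody.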
Sfp inh – inhibitors of Bacillus subtilis Sfp phosphopantetheinyl transferase | hit rate 3.5% among 310,000 | Biochemical Sfp PPTase activity, qHTS | Potency, µM, inactives show largest response in the series, negative = inhibition, actives largely listed as inhibitors | Q9F4F7 | AID 1490;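 further: the enzyme is Sfp with the accession as filed and its product quenches rhodamine fluorescence; 0% = enzyme reaction without inhibitor and -100% = no enzyme wells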
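Fluorescence-quenching assay with 15 nM Sfp, 5 uM rhodamine-CoA and 12.5 uM BHQ-2-labelled ybbR peptide in pH 7.6 Hepes/MgCl2 buffer. Enzyme was pre-incubated with compound for 15 min at room temperature. Rate was taken from the 30-min fluorescence change (525/598 nm).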
BAZ2B block – inhibitors of human BAZ2B bromodomain. Potency, µM (doses to about 114 µM), without a hit: top-dose activity change, negative = inhibition, most hits filed as inhibitors. hit rate 4.4% among 360,000. AlphaScreen BAZ2B-H3K14Ac peptide displacement; further: on the % scale 0 is the no-effect control and ±100 the full control effect; nearly all actives have a fitted effect of over 60% in size
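AlphaScreen displacement: compounds (up to 110uM) incubated 30 min at room temperature with a preformed 50 nM BAZ2B/50 nM biotinylated H3K14Ac peptide complex in PBS pH 7.4 with Tween-20. Donor and acceptor beads at 10 ug/mL final added, 20 min light-protected before reading.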
* marks the source's active call; other numbers are inactive results; ? = inconclusive; / = no result given; [ ] = remark or other dose. The list is not random: actives were taken first. Their share in the collection is about 8.7%. The call rests on the fitted dose curve; in most records, active means well fitted curve in the direction sought with a large enough effect; inconclusive means small, poorly fitted or top-dose-only effect, or another doubt; inactive means no such curve, though single readings can be large; an effect the other way counts as inactive or inconclusive. Potency means the concentration at half of the fitted maximal effect.

SMILES	ALOX12 inh	JMJD2A Tudor inh	HP1b binding inh	G9a block	Sfp inh	BAZ2B block
CC1=C(C(=O)O)N2C(=O)C(NC(=O)c3nn(C)cc3[N+](=O)[O-])C2SC1 (stereo not given)	?	?	3%	3.5µM*	4µM*	50µM*
CC(C)(O)C=CC(=O)[C@](C)(O)[C@H]1[C@H](O)C[C@]2(C)[C@@H]3CC=C4[C@@H](C=C(O)C(=O)C4(C)C)[C@]3(C)C(=O)C[C@@]12C	2%[57.4 µM]	/	/	/	/	/
O=C1NC(=O)N(c2ccc(Cl)cc2)C(=O)/C1=C/c1coc2ccc(O)cc2c1=O	?	100µM*	-1%	16µM*	45µM*	-30%
Cc1cccc(N2C(=O)/C(=C/N3CCN(C(=O)c4ccco4)CC3)C(=O)NC2=S)c1	?	-18%	17%	?	?	-3%
Cn1c(=O)oc2cc(S(=O)(=O)N3CCC(C(=O)N4CC=C(c5ccccc5)CC4)CC3)ccc21	0%	-15%	34%	50µM*	5%	-3%
COc1cccc(CC(=O)N2CC(N(C)Cc3cccnc3)C2)c1	7%	/	/	/	/	/
O=c1[nH]c(=S)n(-c2ccccc2)c(O)c1/C=N/N1CCCCC1c1cccnc1 (stereo not given)	-12%	-11%	40%	8.9µM*	50µM*	?
O=C(Cc1c(F)cccc1Cl)N1CCN(Cc2ccccc2)CC(O)C1 (stereo not given)	34%	/	/	/	/	/
O=C(N/N=C/c1c(O)n(-c2cccc3ccccc23)c(=O)[nH]c1=O)c1ccncc1	0%	50µM*	34%	6%	2%	79µM*
Cc1ccc2c(n1)N(C)[C@H](CO)CCN(Cc1ccco1)C2	13%[176 µM]	/	/	/	/	/
C=CCN1CCC23c4c5ccc(O)c4OC2/C(=N/N=C2\CCC4(O)C6Cc7ccc(O)c8c7C4(CCN6CC=C)C2O8)CCC3(O)C1C5 (stereo not given)	37%	/	/	25µM*	-9%	/
c1cnc(N2CCC3(CCNCC3)CC2)nc1	?	/	/	-4%[12.7 µM]	?	/
O=C(Nc1ccc(=O)n2c1[C@@H]1C[C@@H](CN(S(=O)(=O)c3ccccc3)C1)C2)c1cccnc1	-5%	/	/	/	/	/
COc1ccccc1N1CCN(CCc2ccccc2)CC1	?	-6%	6%	-21%	-6%	-32%
Cc1ccc(N2C(=O)/C(=C/N3CCN(C(=O)c4ccco4)CC3)C(=O)NC2=S)cc1C	40µM*	-14%	5%	54%[12.7 µM]	45µM*	-31%
Clc1ccccc1CN1CCN(c2ccccc2)CC1	0.89µM*	3.5µM*	?	?	-11%	50µM*
CCN1C2CCC1CN(C(=O)c1ccncc1)C2	2%[12.5 µM]	/	/	/	/	/
CC(C)NC(=O)N1CCC2(CC1)c1nccn1-c1ccccc1CN2C	43%	/	/	/	/	/
COc1cc2c(cc1OCc1ccccc1)N([S+](=O)([O-])c1cccc(C)c1)CC21CCN(C)CC1	-5%	/	/	/	/	/
CC(C)N1CCC2(CC1)CNCc1ccccc1O2	38%	/	/	/	/	/
CN1C(=O)NC(=O)[C@]2(Cc3ccccc3N3CCN(c4ccccc4)CC32)C1=O (stereo not given in full)	-24%	-33%	11%	3.2µM*	-17%	-28%
COc1ccc(/C=C2/C(=O)NC(=O)N(c3ccccc3)C2=O)cc1CN1C(=O)c2ccccc2C1=O	/	-35%	20%	-111%[59 µM]	50µM*	?
COc1cc(OC)c(OC)cc1/C=C1/C(=O)NC(=O)N(Cc2ccccc2)C1=O	?	-19%	22%	50µM*	-14%	-18%
Clc1ccc(N2CCN(Cc3ccccc3Cl)CC2)cc1	?	4.5µM*	?	25µM*	-26%	?
CCCOc1ccc(C(=O)NC(=S)N2C[C@H]3C[C@H](C2)c2cccc(=O)n2C3)cc1	-22%	?	-15%	11µM*	45µM*	-10%
SMILES	ALOX12 inh	JMJD2A Tudor inh	HP1b binding inh	G9a block	Sfp inh	BAZ2B block
Cl.Cl.Cl.Cl.Cl.Cl.N.N.N.N.NNNNN.NNNNN.O.O.[Ru].[Ru].[Ru]	4%	/	/	/	50µM*	/
CCOC(=O)C(O)(c1ccc(NC(=S)NC(=O)c2ccc(Cl)cc2Cl)c(C)c1)C(F)(F)F (stereo not given)	?	-18%	-4%	10%[59 µM]	-15%	-9%
c1ccc2c(c1)Nc1ccccc1S2	0.11µM*	?	?	13µM*	4%	13µM*
O=C(c1ccc(F)cc1)N1C[C@@H]2C[C@H](C1)c1ccc(-c3cncnc3)c(=O)n1C2	0%[176 µM]	/	/	/	/	/
COc1ccc(C(=O)NC[C@H]2C[C@@H]3CCN2C[C@@H]3c2cc(C3CCCCC3)nn2C)cc1	10%	/	/	/	/	/
Cc1[nH]nc2ccc(-c3cncc(OC[C@@H](N)Cc4c[nH]c5ccccc45)c3)cc12	?	35µM*	-36%	/	/	/
O=C1NC(=O)N(c2ccccc2)C(=O)/C1=C/c1ccc(Sc2ccccc2)o1	/	56µM*	0%	10µM*	22µM*	50µM*
Cn1nc(C2CCCCC2)cc1[C@H]1CN2CC[C@H]1C[C@@H]2CN	50%[176 µM]	/	/	/	/	/
O=C(NC(=S)N1C[C@H]2C[C@H](C1)c1cccc(=O)n1C2)c1ccc(Cl)cc1Cl	-26%	-24%	-4%	40µM*	-6%	-3%
COC(=O)CSc1nc2sc3c(c2c(=O)n1C1CCCCC1)CCN(C)C3	/	/	/	45µM*	56µM*	-30%
CCc1ccc(N2C(=O)NC(=O)/C(=C/c3cccn3CCOc3ccc(C(C)CC)cc3)C2=O)cc1 (stereo not given)	?	-17%	13%	10%[59 µM]	11%	-36%
Cc1cccn2c(=O)c3c(nc12)N1CCC(Cc2ccccc2)CC1C1(C3)C(=O)N(C)C(=O)N(C)C1=O (stereo not given)	?	-28%	1%	?	32µM*	-36%
CCn1cc(C=C2C(=O)NC(=O)NC2=O)c2ccccc21	-2%	-22%	16%[57 µM]	-7%	-9%	1%
O=C(O)COc1ccccc1	1%	-2%	47%	1%[0.501 µM]	-3%	?
CC/C=C\C/C=C\C/C=C\C/C=C\C/C=C\CCCC(=O)NCCc1ccc(O)c(O)c1	/	/	/	/	-13%	/
COc1ccc(N2C(=O)/C(=C/c3ccc(N(C)C)o3)C(=O)NC2=S)cc1	?	-6%	30%	45µM*	-22%	?
O=C1NC(=S)NC(=O)C1C/C=C/c1ccccc1	4µM*	79µM*	-22%	7.9µM*	45µM*	1%
O=C1Nc2ccccc2CC12CCCN2Cc1ccccn1 (stereo not given)	-13%[6.33 µM]	/	/	/	/	/
CCOc1cc(/C=C(\C#N)C(=O)NCC2CCCO2)ccc1OCC(N)=O (stereo not given)	?	-24%	-16%	50µM*	1%	-11%
NCC(O)c1cccc(O)c1 (stereo not given)	/	/	/	-4%[12.7 µM]	9%	/
